# Reference: the supplement of paper PMC6522484
# ± gives the standard deviation of the averaged measurements.
# Experiments:
# [1] = tested on: DLD1; assay: cell viability (CellTiter-Glo) relative to plate median (fraction of plate median); higher = more viable cells; settings: 5 µM; treatment time 24 h; reporter: 7TFP
# Outline: (§1)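 For this screen, colorectal cancer cell lines carrying stable lentiviral TCF/Wnt firefly luciferase reporters, either 7TFP or TCF4/Wnt, were seeded into 384-well plates. A day's wait of 24 h preceded addition of library compounds at a final 5 µM, which stayed on the cells for 24 h. Firefly luciferase or CellTiterGlo luminescence, read on parallel plates, was normalised to the plate median per well, and the reported value is the mean of two independent replicates.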
# [2] = tested on: HCT116; assay: as above; settings: 5 µM; treatment time 24 h; reporter: TCF4/Wnt
# Outline: as §1
# [3] = tested on: SW480; assay: as above; settings: 5 µM; treatment time 24 h; reporter: 7TFP
# Outline: as §1
# [4] = tested on: DLD1; assay: TCF/Wnt firefly luciferase reporter signal relative to plate median (fraction of plate median); higher = higher Wnt reporter signal; settings: 5 µM; treatment time 24 h; reporter: 7TFP
# Outline: as §1
# [5] = tested on: SW480; assay: as above; settings: 5 µM; treatment time 24 h; reporter: 7TFP
# Outline: as §1
Structure (SMILES),cell viability [1],cell viability [2],cell viability [3],TCF/Wnt firefly luciferase reporter signal [4],TCF/Wnt firefly luciferase reporter signal [5]
CC(=O)N[C@@H](CS)C(=O)O,0.994 ± 0.037,0.988 ± 0.12,0.993 ± 0.0042,1.1 ± 0.14,1.07 ± 0.16
C[C@]12CCC(=O)C=C1C=C[C@@H]1[C@@H]2CC[C@@]2(C)[C@H]1CC[C@@]21CCC(=O)O1,0.884 ± 0.075,0.899 ± 0.049,0.969 ± 0.044,1.1 ± 0.071,1.025 ± 0.0071
Cc1c(NC(C)C)c(=O)n(-c2ccccc2)n1C,1.01 ± 0.014,1.05 ± 0.15,1.03 ± 0.045,0.95 ± 0.21,0.942 ± 0.0014
